Data reported in PubChem BioAssay.
Unmarked numbers belong to inactive results. Active and inactive are the calls of the source. Unless noted, no stated cut-off is given here; in the data, active means inhibition above about 28%; inactive means the rest.

Tests used:
[1] = molecular target: Nuclear receptor coactivator 3 (Homo sapiens) (UniProt Q9Y6Q9); assay: NCOA3 GAL4-fusion reporter inhibition – cell-based, luminescence, quadruplicate, confirmation (AID 588792;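 active means mean inhibition over 43.08%, the solvent-only control mean plus 3 SD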;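 further: 0% = DMSO treated cells and 100% = gossypol at 36 µM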); details: HEK293 GAL4-SRC3 luciferase reporter, at 3.6 µM, stronger effect = higher value
[2] = system: transactivating tegument protein VP16 (Human herpesvirus 1), Gal4-VP16 luciferase reporter; assay: repression of VP16-driven luciferase reporter – cell-based, luminescence, high throughput, counter-screen for SRC3 inhibitor project (AID 588794; in the data active means inhibition above about 30%); details: mammalian cells, at 3.6 µM, stronger effect = higher value
[3] = molecular target: Nuclear receptor coactivator 1 (Homo sapiens) (UniProt Q15788); assay: NCOA1 GAL4-fusion reporter inhibition – cell-based, luminescence, quadruplicate, confirmation (AID 588820;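 active means mean inhibition above 46.68%, the untreated control wells mean plus 3 SD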;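 further: 0% = DMSO wells and 100% = gossypol 36 µM treated wells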); details: HEK293 GAL4-SRC1 luciferase reporter, at 3.6 µM, stronger effect = higher value
[4] = repression of VP16-driven luciferase reporter – cell-based, luminescence, high throughput, counter-screen for SRC1 inhibitor project (AID 588824; in the data active means inhibition above about 25%); details: cell-based VP16 transactivation luciferase luminescence; at 3.6 µM; stronger effect = higher value
[5] = StAR promoter reporter inhibitors, counter-screen for LRH-1 inverse agonist project, cell-based, luminescence, high throughput (AID 651611); details: StAR promoter luciferase reporter counterscreen, at 3.6 µM, stronger effect = higher value
[6] = molecular target: Nuclear receptor subfamily 5 group A member 2 (Homo sapiens) (UniProt O00482); assay: NR5A2 activity suppression in reporter cells – cell-based, luminescence, confirmation (AID 651613; in the data active means inhibition above about 42%;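 further: HEK293T cells co-transfected with LRH-1 and StAR promoter luciferase reporter; 0% = vehicle wells and 100% = parental cells lacking receptor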); details: cell-based LRH-1 luciferase reporter, inverse agonism; at 3.6 µM; stronger effect = higher value
[7] = molecular target: Steroidogenic factor 1 (Homo sapiens) (UniProt Q13285); assay: inverse agonism at SF1 nuclear receptor – cell-based, luminescence, high throughput, counter-screen for LRH-1 inverse agonist project (AID 651614; in the data active means inhibition above about 44%;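 further: cells cotransfected with StAR promoter reporter and SF1 expression vector; 0% = vehicle on cells with receptor and 100% = vehicle on cells lacking receptor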); details: cell-based SF1 luciferase reporter, at 3.6 µM, stronger effect = higher value
[8] = compounds suppressing VP16-driven luciferase signal – cell-based, luminescence, high throughput, counter-screen for LRH-1 inverse agonist project (AID 651615; in the data active means inhibition above about 33%); details: Gal4-VP16 luciferase reporter cells, at 3.6 µM, stronger effect = higher value

Sequence of Nuclear receptor coactivator 3 (Homo sapiens) (Q9Y6Q9 whole entry, looked up, the tested form may be a part): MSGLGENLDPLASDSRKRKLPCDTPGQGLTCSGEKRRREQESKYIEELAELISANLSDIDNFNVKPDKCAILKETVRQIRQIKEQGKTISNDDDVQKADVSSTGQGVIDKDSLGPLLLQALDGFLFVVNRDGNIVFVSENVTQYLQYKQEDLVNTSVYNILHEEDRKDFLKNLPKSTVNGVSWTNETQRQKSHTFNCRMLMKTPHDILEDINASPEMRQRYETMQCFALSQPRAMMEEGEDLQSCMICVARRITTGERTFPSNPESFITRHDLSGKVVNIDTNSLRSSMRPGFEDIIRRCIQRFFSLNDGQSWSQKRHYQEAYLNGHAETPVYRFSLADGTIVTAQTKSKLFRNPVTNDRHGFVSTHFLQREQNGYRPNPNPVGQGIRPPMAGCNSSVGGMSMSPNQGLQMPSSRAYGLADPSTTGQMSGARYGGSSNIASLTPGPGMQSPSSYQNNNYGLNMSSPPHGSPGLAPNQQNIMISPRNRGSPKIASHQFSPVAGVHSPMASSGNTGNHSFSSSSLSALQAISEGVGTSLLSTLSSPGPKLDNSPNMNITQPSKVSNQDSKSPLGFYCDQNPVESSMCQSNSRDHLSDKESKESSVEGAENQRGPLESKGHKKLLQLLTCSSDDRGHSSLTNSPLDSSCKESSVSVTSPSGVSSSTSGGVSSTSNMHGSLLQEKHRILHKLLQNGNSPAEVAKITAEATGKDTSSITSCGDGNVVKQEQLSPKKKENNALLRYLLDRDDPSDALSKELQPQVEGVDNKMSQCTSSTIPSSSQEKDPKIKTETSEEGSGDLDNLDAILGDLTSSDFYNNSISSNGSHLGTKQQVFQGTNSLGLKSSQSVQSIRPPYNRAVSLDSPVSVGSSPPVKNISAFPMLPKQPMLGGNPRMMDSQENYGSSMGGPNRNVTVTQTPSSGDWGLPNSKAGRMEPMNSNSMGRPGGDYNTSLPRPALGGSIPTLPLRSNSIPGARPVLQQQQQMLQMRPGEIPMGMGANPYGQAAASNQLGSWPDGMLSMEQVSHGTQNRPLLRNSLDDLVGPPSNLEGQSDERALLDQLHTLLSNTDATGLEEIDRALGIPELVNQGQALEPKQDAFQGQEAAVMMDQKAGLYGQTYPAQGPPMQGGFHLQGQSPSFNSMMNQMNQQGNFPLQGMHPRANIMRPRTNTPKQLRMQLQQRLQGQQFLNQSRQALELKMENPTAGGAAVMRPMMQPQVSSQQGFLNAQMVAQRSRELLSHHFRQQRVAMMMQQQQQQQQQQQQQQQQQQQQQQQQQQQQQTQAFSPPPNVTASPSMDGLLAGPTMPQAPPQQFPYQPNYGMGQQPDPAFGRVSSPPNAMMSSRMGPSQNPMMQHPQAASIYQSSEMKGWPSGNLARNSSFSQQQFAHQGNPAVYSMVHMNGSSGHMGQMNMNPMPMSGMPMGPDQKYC
Sequence of Nuclear receptor coactivator 1 (Homo sapiens) (Q15788 whole entry, looked up, the tested form may be a part): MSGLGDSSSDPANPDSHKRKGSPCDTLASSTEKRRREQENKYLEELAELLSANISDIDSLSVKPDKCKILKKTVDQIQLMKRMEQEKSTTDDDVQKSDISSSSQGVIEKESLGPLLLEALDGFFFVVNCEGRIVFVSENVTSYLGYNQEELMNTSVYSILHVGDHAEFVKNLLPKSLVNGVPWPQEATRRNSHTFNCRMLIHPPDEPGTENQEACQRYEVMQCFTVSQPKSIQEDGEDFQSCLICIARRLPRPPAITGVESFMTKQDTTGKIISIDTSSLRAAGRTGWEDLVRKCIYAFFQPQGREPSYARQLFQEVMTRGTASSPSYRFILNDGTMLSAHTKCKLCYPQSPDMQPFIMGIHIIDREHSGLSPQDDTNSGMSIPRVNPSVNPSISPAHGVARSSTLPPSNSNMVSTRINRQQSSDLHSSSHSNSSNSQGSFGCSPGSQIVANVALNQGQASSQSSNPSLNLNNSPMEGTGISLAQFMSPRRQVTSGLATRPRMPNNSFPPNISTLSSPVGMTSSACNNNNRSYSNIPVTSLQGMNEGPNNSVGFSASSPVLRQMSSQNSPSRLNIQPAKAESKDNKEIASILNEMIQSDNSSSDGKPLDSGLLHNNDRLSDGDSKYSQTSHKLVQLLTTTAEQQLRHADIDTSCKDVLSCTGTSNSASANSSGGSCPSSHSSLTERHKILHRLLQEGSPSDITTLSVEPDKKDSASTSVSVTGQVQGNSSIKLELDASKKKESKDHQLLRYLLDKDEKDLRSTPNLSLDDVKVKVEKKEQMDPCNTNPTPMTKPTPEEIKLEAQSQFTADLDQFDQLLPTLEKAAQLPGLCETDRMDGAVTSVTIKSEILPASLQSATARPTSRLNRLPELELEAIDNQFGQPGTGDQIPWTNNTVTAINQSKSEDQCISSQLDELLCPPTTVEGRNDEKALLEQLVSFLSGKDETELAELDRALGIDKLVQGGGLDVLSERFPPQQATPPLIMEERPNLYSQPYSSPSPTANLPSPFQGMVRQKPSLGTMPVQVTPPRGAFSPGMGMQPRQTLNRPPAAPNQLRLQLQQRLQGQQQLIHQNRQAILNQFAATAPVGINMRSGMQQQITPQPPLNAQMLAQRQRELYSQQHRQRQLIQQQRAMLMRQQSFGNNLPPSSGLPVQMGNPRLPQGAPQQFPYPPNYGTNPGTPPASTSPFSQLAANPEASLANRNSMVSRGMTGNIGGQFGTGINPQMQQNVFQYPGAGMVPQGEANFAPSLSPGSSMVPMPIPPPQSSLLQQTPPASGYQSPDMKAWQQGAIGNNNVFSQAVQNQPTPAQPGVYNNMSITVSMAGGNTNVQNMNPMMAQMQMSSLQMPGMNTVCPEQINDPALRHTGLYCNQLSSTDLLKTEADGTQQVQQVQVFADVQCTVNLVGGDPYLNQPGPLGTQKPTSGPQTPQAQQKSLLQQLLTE
Sequence of Nuclear receptor subfamily 5 group A member 2 (Homo sapiens) (O00482 whole entry, looked up): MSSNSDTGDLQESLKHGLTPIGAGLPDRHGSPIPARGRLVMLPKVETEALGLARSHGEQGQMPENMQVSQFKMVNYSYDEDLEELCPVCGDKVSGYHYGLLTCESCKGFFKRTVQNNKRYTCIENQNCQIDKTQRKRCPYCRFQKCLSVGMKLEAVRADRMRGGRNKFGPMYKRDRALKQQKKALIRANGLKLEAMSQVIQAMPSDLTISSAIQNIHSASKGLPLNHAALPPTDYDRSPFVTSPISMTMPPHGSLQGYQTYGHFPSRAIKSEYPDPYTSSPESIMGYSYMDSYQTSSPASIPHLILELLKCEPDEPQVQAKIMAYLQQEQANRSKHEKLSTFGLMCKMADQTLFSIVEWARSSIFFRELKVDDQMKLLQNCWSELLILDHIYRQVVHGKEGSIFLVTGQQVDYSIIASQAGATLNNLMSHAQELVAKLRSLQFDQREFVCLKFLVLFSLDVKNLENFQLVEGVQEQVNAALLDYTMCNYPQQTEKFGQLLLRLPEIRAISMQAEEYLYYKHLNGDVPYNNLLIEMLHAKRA
Sequence of Steroidogenic factor 1 (Homo sapiens) (Q13285 whole entry, looked up, the tested form may be a part): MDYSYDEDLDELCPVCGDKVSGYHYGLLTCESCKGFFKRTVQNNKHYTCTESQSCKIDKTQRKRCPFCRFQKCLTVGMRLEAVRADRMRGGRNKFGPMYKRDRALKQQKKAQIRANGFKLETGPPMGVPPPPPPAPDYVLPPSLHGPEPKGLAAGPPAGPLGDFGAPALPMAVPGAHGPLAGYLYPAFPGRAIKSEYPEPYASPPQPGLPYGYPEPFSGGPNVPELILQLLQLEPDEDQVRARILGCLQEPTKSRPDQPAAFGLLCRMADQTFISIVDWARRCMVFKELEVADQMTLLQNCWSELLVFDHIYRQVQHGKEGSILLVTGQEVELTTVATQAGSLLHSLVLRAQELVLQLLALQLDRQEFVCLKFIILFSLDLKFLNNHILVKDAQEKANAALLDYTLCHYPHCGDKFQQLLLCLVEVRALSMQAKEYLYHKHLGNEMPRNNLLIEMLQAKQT

| Structure (SMILES) | inhibition [1] | inhibition [2] | inhibition [3] | inhibition [4] | inhibition [5] | inhibition [6] | inhibition [7] | inhibition [8] |
| --- | --- | --- | --- | --- | --- | --- | --- | --- |
| Cc1ccc(-c2cc3cccc[n+]3cc2-c2ccc(C)cc2)cc1 | 72.3% (active) | 53.5% (active) | 35.9% | 64.4% (active) | 56.9% (active) | 91.7% (active) | 83.4% (active) | 79.4% (active) |
| Cc1cccc(NC(=O)c2cc(Cl)ccc2[N+](=O)[O-])c1 | 42.4% | 27% | 17.7% | 51.4% (active) | 44.3% (active) | 51% (active) | 58.4% (active) | 33.2% (active) |
| C(=NNc1ccc2ccccc2n1)c1ccccn1 | 60.6% (active) | -12% | -75.3% | -33.3% | 65.4% (active) | 51% (active) | 59.2% (active) | -44.1% |
| COc1ccc(C)cc1NC(=O)c1nnn(Cc2cccc(C(F)(F)F)c2)c1N | 10.7% | 41.8% (active) | 27.5% | 53.3% (active) | 39.6% (active) | 56.2% (active) | 57.3% (active) | 60.3% (active) |
| O=C1C(=O)c2cccnc2-c2ncccc21 | 99.2% (active) | 97.1% (active) | 97.1% (active) | 96.7% (active) | 99.4% (active) | 110% (active) | 99.5% (active) | 99.6% (active) |
| CCN1/C(=C/c2ccc3cc(C)ccc3[n+]2CC)Sc2cc(C)c(C)cc21 | 38.9% | 65.4% (active) | 18.8% | 58.4% (active) | 55.6% (active) | 87.4% (active) | 83.1% (active) | 75.5% (active) |
